Source: PubChem (National Center for Advancing Translational Sciences (NCATS))
HPGD inh: qHTS Assay for Inhibitors of HPGD (15-Hydroxyprostaglandin Dehydrogenase); 15-hydroxyprostaglandin dehydrogenase [NAD(+)] (Homo sapiens), P15428; purified HPGD, NADH fluorescence kinetic, PGE2 substrate; Potency, µM, for the others: top-dose activity change, negative = inhibition, usual class: inhibitors; 150,000 tested, 4.3% active; active means well fitted inhibition curve with a large enough effect, not every such curve was filed as active; inconclusive means small, poorly fitted or top-dose-only effect, or another doubt; inactive means no such curve, though single readings can be large or run the other way; further: potency means the concentration at half of the fitted maximal effect
Target sequence (P15428 whole entry, looked up): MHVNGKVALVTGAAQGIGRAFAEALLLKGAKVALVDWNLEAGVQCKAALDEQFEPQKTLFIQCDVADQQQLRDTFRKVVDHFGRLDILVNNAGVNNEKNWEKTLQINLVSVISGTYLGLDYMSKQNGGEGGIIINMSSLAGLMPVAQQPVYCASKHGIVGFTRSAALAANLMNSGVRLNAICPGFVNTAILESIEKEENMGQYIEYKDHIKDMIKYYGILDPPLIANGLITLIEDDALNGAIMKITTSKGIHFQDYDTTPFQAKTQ
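NADH formation kinetics: reaction with 30 uM PGE2 and 1 mM NAD+ (final), 20 nM enzyme, Tris-HCl pH 8 with Tween 20, after 15 min compound preincubation at room temperature. Fluorescence change, last versus first of five reads.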
IMPase inh: qHTS Assay for Identifying the Cell-Membrane Permeable IMPase Inhibitors; CHO-M1 cells, IP1 accumulation, HTRF TR-FRET ratio; 120,000 tested, under 10 active; AID 901, 2007; inhibition (IP1 accumulation), % at 46.1 µM; Inositol monophosphatase 1 (Rattus norvegicus), P97697; active means well fitted curve in the direction sought with a large enough effect in the signal ratio, not every such curve was filed as active; inconclusive means small, poorly fitted or top-dose-only effect, or a change in a side signal; inactive means no such curve, though single readings can be large or run the other way; the % refers to the signal ratio;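 further: cells stimulated with carbachol in lithium chloride buffer; plate controls were DMSO basal wells for no effect and reference inhibitor wells for full effect; higher means more IMPase inhibition seen as more IP1 and lower FRET ratio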
Target sequence (P97697 whole entry, looked up): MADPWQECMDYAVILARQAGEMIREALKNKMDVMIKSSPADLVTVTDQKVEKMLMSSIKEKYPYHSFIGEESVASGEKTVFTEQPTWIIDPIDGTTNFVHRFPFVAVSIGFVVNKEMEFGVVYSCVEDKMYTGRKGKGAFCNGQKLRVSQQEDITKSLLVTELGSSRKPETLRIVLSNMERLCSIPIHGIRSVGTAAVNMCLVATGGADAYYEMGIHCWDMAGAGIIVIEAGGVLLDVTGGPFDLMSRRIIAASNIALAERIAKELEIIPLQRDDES
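The IP-One HTRF competitive assay in carbachol-stimulated CHO-M1 cells quantifies cellular IP1. Compounds spanned up to 46 uM final, and activity is expressed as AC50 from concentration-response fits of the ratio and donor data.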
IMPase Li inh: qHTS Assay for Identifying the Cell-Membrane Permeable IMPase Inhibitors: Potentiation with Lithium | AID 1457, 2008 | Potency, µM (titrated, usually from 59.4 µM), without a hit: top-dose activity, negative = IMPase inhibition, hits mostly inhibitors | 210,000 tested, 0.35% active | CHO-M1 cells, IP1 TR-FRET (IP-One), carbachol + lithium;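 further: IP1 builds up when IMPase is blocked and the TR-FRET signal falls; potency means the concentration at half of the fitted maximal effect; plate controls were basal vehicle for no effect and high inhibitor control for full effect; nearly all actives have a fitted effect of over 50% in size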
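CHO cells stably expressing M1 receptor (2000/well, cultured 16–30 h) treated 30 min at 37C with compound plus low lithium. Cytosolic IP1 by TR-FRET (665/620 ratio and 620 channel) after 10 min lysis; AC50 by Hill fit.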
ALDH1A1 inh: qHTS Assay for Inhibitors of Aldehyde Dehydrogenase 1 (ALDH1A1); Potency, µM (titrated, usually from 75.3 µM), for inactives: top-dose activity, negative = inhibition, actives largely listed as inhibitors; AID 1030, 2008; Purified ALDH1A1, NADH fluorescence, propionaldehyde substrate; Aldehyde dehydrogenase 1A1 (Homo sapiens), P00352; 220,000 tested, 7.3% active; active means well fitted inhibition curve with a large enough effect, not every such curve was filed as active; inconclusive means small, poorly fitted or top-dose-only effect, or another doubt; inactive means no such curve, though single readings can be large or run the other way;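 further: potency means the concentration at half of the fitted maximal effect; plate controls were no enzyme wells and a reference inhibitor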
NPSR antag: qHTS Assay for Antagonists of the Neuropeptide S Receptor: cAMP Signal Transduction; AID 1461, 2008; Potency, µM (series often up to 38.3 µM), for inactives: at the highest dose activity change, negative = inhibition, usual class: inhibitors; Q6W5P4; 220,000 tested, 1% active; CHO-NPSR cells, cAMP TR-FRET, antagonist mode; further: potency means the concentration at half of the fitted maximal effect; nearly all actives have a fitted effect of over 50% in size
PNC inhibitor: High Content Assay for Compounds that inhibit the Assembly of the Perinucleolar Compartment. activity change (PNC), negative = inhibition, % at 10 µM. PC3M PTB-GFP, PNC prevalence imaging, 16 h; stronger effect = lower value. AID 2417, 2010. 140,000 tested, 3.1% active;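 active means readout at or below -70, meaning at least 70% loss of cells showing the perinucleolar compartment, a nuclear body marking cancer cells; inconclusive means readout between -30 and a set limit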;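 further: plate controls were DMSO wells for no effect and camptothecin positive control wells for full effect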
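PC3M cells stably expressing PTB-GFP, 750–1000 cells/well, treated 16 h at 37 °C with compound (23 nl of library stock), in duplicate. After paraformaldehyde fixation and Hoechst stain, imaged at 20x; PNC prevalence scored by image analysis.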
* marks the source's active call; other numbers are inactive results; ! = a repeat was not active; [ ] = another dose, or the depositor's remark. A selection: hits, their analogues and other compounds. The true share with any hit is near 11%. Unless noted, the call rests on the fitted dose curve; in most records, active means well fitted curve in the direction sought with a large enough effect; inconclusive means small, poorly fitted or top-dose-only effect, or another doubt; inactive means no such curve, though single readings can be large; an effect the other way counts as inactive or inconclusive. Unless noted, on the % scale 0 is the no-effect control and ±100 the full control effect.

What do the screens show for `Cc1ccc(F)cc1NCC(=O)Nc1ccc(Cl)cc1F`?
IMPase inh: -1; ALDH1A1 inh: -3%; NPSR antag: -6%[46.1 µM]; PNC inhibitor: 36

How did Cc1cc(C)nc(SCC(=O)c2ccc([N+](=O)[O-])cc2)n1 do in these assays?
HPGD inh: -12%; IMPase inh: 9; IMPase Li inh: 1%; ALDH1A1 inh: inconclusive; NPSR antag: -9%[46.1 µM]; PNC inhibitor: 1

Results for NC(=O)CSc1nc2scc(-c3ccco3)c2c(=O)n1-c1ccccc1 ?
HPGD inh: -15%; IMPase inh: -3; IMPase Li inh: 7%[38.3 µM]; ALDH1A1 inh: 3.5µM*; NPSR antag: -13%[46.1 µM]; PNC inhibitor: -27

Results for CC1CCCN(Cc2nc3c(c(=O)n(C)c(=O)n3C)n2CC(N)=O)C1 (stereo not drawn) ?
HPGD inh: -5%; IMPase inh: 8; IMPase Li inh: -8%[38.3 µM]; ALDH1A1 inh: 10%; NPSR antag: 5%[46.1 µM]; PNC inhibitor: inconclusive

Results for O=C(CCN1C(=O)C2C3C=CC(C3)C2C1=O)NCCc1ccccc1Cl (stereo not drawn) ?
HPGD inh: -13%; IMPase inh: 0; IMPase Li inh: 19%[38.3 µM]; ALDH1A1 inh: 8.9µM*; NPSR antag: -3%[46.1 µM]; PNC inhibitor: 16

What do the screens show for `COc1ccccc1[C@H]1C(c2ccccc2)=NN(c2ccccc2)[C@@H]1CO`?
HPGD inh: inconclusive; IMPase Li inh: 25µM*; ALDH1A1 inh: inconclusive

How did Cc1ccc(NC(=O)CSc2ccc(-c3ccccn3)nn2)cc1 do in these assays?
IMPase Li inh: -9%; ALDH1A1 inh: -2%; NPSR antag: -3%

How did O=C(Nc1sc2c(c1C(=O)O)CCCC2)c1cccs1 do in these assays?
HPGD inh: 25µM*; IMPase inh: -5; IMPase Li inh: 1%[38.3 µM]; ALDH1A1 inh: -11%; NPSR antag: -6%[46.1 µM]; PNC inhibitor: 27

What do the screens show for `CCN(CC)c1ccc2c(c1)CCCN2`?
HPGD inh: -10%; IMPase inh: 24; IMPase Li inh: 31%; ALDH1A1 inh: 25µM*; NPSR antag: -41%; PNC inhibitor: -5

Results for COc1ccc(C)cc1NC(=O)c1nn(C)cc1Br ?
NPSR antag: -6%

Results for S=c1[nH]ncn2c1cc1oc3ccccc3c12 ?
IMPase Li inh: 1.1µM*; ALDH1A1 inh: inconclusive; NPSR antag: 10µM*

How did Cc1onc(-c2ccccc2Cl)c1C(=O)N/N=C(\N)COc1ccc(Cl)cc1 do in these assays?
HPGD inh: -19%; IMPase inh: 12; IMPase Li inh: 1%; ALDH1A1 inh: -2%; NPSR antag: -7%[46.1 µM]; PNC inhibitor: 59

What do the screens show for `CCc1c(C)sc(NC(=O)c2cc(C(C)C)on2)c1C#N`?
IMPase Li inh: 0%; ALDH1A1 inh: 18µM*; NPSR antag: -37%

What do the screens show for `O=C(Nc1ccc(Cl)c(Cl)c1)c1ccc(Cl)c(Cl)c1`?
ALDH1A1 inh: -7%; NPSR antag: 3%

How did Cc1nc(-c2cccc(S(=O)(=O)N3CCOCC3)c2)cs1 do in these assays?
HPGD inh: 25µM*; IMPase inh: 8; IMPase Li inh: -1%; ALDH1A1 inh: 4.5µM*; NPSR antag: -2%[46.1 µM]; PNC inhibitor: 19
